Source: PubChem BioAssay AID748 (Sanford-Burnham Center for Chemical Genomics, 2007)
The whole screen tested about 96,000 compounds, of which about 100 (0.1%) were called active. This is one part of a sample in which actives are shown more often than they occur. Potency and affinity values are given separately. A number with no mark means an inactive call.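 How the source made its calls: active means displacement above 50% at 20 µM plus a fluorescence interference ratio under 1.5; inactive means the rest.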

biological target: Bcl-2-like protein 10 (Homo sapiens) (UniProt Q9HD36); assay: displacers of TR3 peptide from Bcl-B, primary screen, selectivity assay for Bfl-1 inhibitor project, biochemical, fluorescence polarization, FITC-TR3 peptide (AID 748); conditions: FP displacement of FITC-TR3 peptide from Bcl-B; at 20 µM; stronger effect = higher value;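 further: plate controls were wells without compound for no effect and wells lacking Bcl-B protein for full effect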

| SMILES | displacement |
| --- | --- |
| CCc1nnc(NC(=O)c2cnccn2)s1 | -1% |
| CC1CC(C)CN(C(=O)c2cc3c(s2)CCC3)C1 (configuration not stated) | 0.4% |
| O=C(Cc1cccs1)Nc1nnc(CCc2ccccc2)s1 | -0.1% |
| O=C(COC(=O)CCOc1ccccc1)Nc1ccc(Cl)cn1 | 16% |
| c1ccc2c(c1)nnn2Cc1nnc2sc(-c3ccncc3)nn12 | -19.6% |
| COc1ccc(Cl)cc1C(=O)Nn1c(C)nc2ccccc2c1=O | -6.8% |
| CCOc1ccccc1N(CC(=O)NC(C)(C)C)C(=O)Cn1nnc(-c2ccc(C)o2)n1 | -3.4% |
| COc1ccc(S(=O)(=O)N2CCCC2C(=O)Nc2ccc(C)cc2)cc1 (configuration not stated) | -2% |
| CCCNC(=O)c1c(N)n(-c2ccc3c(c2)OCO3)c2nc3ccccc3nc12 | 8.6% |
| CS(=O)(=O)Nc1ccccc1C(=O)Nc1ccc2c(c1)OCCO2 | -6.4% |
| CCn1c(SCC(=O)c2ccc(O)c(O)c2)nnc1-c1ccccc1 | 15.8% |
| COc1ccc(C(=O)N2CCOCC2)cc1Br | -9.8% |
| O=C(O)CN(c1ccc(F)cc1)S(=O)(=O)c1ccc2c(c1)OCCO2 | -1.7% |
| CC(C)n1c(SCCCc2ccccc2)nc2c1c(=O)[nH]c(=O)n2C | -3.8% |
| Cc1ccc2c(c1)c1c3n2CCN(C(=O)CN2CCN(C)CC2)C3CCC1 (configuration not stated) | 15.1% |
| CC(C)CN(C(=O)COC(=O)c1ccc2c(c1)NC(=O)CS2)C1CCS(=O)(=O)C1 (configuration not stated) | 8.5% |
| COc1ccc(CCNc2nc3c(c(=O)n(C)c(=O)n3C)n2C)cc1OC | 8.6% |
| CCOC(=O)C1CCCN(C/C(O)=C(\C#N)c2nc(-c3ccc(Cl)cc3)cs2)C1 (configuration not stated) | 0% |
| NC(=O)Cn1c(=O)n(CCCC(=O)NC2CCN(Cc3ccccc3)CC2)c(=O)c2ccccc21 | 4.2% |
| CC1Cc2nc(SCC(=O)NC3CCCCC3)n(C)c(=O)c2S1 (configuration not stated) | -2.6% |
| CCCn1c(=O)c2c(c3ccccc31)OC(C)C(=O)N2 (configuration not stated) | 4.5% |
| COc1ccc(-c2c(C)nn(-c3ccccc3)c2N)cc1 | -8% |
| COc1ccccc1-n1c(C)nc2cc(C(=O)O)ccc21 | -9.1% |

| SMILES | displacement |
| --- | --- |
| NC1=NS(=O)(=O)NC1c1cccc(Cl)c1 (configuration not stated) | -0.7% |
| COc1ccccc1NC(=O)CNC(=O)c1ccc(F)cc1 | -4.7% |
| CCSc1nnc(NC(=O)c2cnccn2)s1 | 58.3% (active) |
| COc1ccc(C(=O)c2coc3ccc(O)c(CN4CCCCC4)c23)cc1 | -2.5% |
| Cc1cccc(N(C)S(=O)(=O)c2ccc3c(c2)CCC(=O)N3)c1 | -24.5% |
| COc1ccccc1OCC(=O)NCc1ccco1 | 2.1% |
| O=C(NCc1ccncc1)C1CCCCC1 | -9% |
| CC1(C)Cc2nc3nc(SCC(=O)NCc4ccccc4)n(-c4ccccc4)c(=O)c3cc2CO1 | -3.5% |
| O=C(CSc1ncccc1-c1nc2ccccc2[nH]1)N1CCN(c2ccccc2F)CC1 | -0.6% |
| O=C1c2sc3nc4c(c(=O)n3c2C(=O)N1c1ccccc1)CCC4 | 7% |
| CCOC(=O)c1[nH]c2cc3c(cc2c1NC(=O)CN1CCCCC1C)OCO3 (configuration not stated) | 9.5% |
| CS(=O)(=O)N(CCc1ccccc1)CC(=O)N1CCCCC1 | 0.5% |
| Cc1ccc(NC(=O)CCc2ccc(S(=O)(=O)N3CCOCC3)cc2)c(C)c1 | 13.6% |
| Cc1nn(C)cc1CNC(=O)c1cccc(Cl)c1 | 3.4% |
| CCC1CCCCN1C(=O)COC(=O)c1n[nH]c2ccccc12 (configuration not stated) | -6% |
| Cc1ccc(C)c(NC(=O)C2C(c3ccccc3)C2(Cl)Cl)c1 (configuration not stated) | -7.6% |
| CC(C)OC(=O)C(NC(=O)c1ccccc1)=C1CCCCC1 | -12.9% |
| O=C(COC(=O)c1ccco1)NCc1ccco1 | 3.5% |
| COC(=O)Cc1[nH]n(-c2nc3ccccc3s2)c(=O)c1C(C)=O | -6.8% |
| CCC(C)(C)n1nnnc1C(c1ccc2ncccc2c1)N1CCN(c2nc3ccccc3s2)CC1 (configuration not stated) | -13.1% |
| COc1ccccc1-c1nn2c(-c3ccccc3Cl)nnc2s1 | 5.7% |
| O=C(O)c1cn[nH]c1-n1cnnn1 | 0.2% |
| Cc1ccc(C(C(=O)NCc2ccco2)N(C(=O)Cn2nnc3ccccc32)c2ccccc2)o1 (configuration not stated) | 2.5% |

| SMILES | displacement |
| --- | --- |
| CN(C)S(=O)(=O)c1ccc(C(=O)Nc2nnc(Cc3ccccc3)s2)cc1 | -6.2% |
| CC1(C)C(=O)Nc2ccccc2N1C(=O)COC(=O)C1CCCCC1 | -3.4% |
| CCc1ccc2[nH]c(=O)c(C3C(C#N)=C(N)Oc4c3ccc3cccnc43)cc2c1 (configuration not stated) | -4.7% |
| Cc1cc(S(=O)(=O)Nc2ccccc2C(=O)O)ccc1Cl | -4.3% |
| c1ccc(-c2cn3c(n2)CCc2ccc4cccnc4c2-3)cc1 | -7.4% |
| CCOc1ccc(C(=O)Nc2ccc(N3CCCC3)cc2)cc1 | 35.5% |
| CCOc1cc(N2CCOCC2)c(OCC)cc1NC(=O)c1cc(-c2ccco2)nc2ccccc12 | 25.3% |
| COc1cc(C(=O)NCCC(=O)NCCCN2CCCCC2C)cc(OC)c1OC (configuration not stated) | -7% |
| O=C(Nc1ccc(F)cc1F)c1noc2c1CCC2 | 46.1% |
| O=C1NCCCc2nc(Oc3ccccc3)sc21 | 1.4% |
| O=C(Oc1ccc(-c2cn3c(n2)SCC3)cc1)c1ccccc1 | -5.6% |
| Cc1nnc(NC(=O)COc2ccccc2)s1 | -16.7% |
| O=C(N/N=C/C1C(c2ccccc2)C1(Cl)Cl)c1cccc(Br)c1 (configuration not stated) | -0.4% |
| COC(=O)CSc1nc2sc3c(c2c(=O)n1-c1ccccc1)CCN(C)C3 | 4.6% |
| CCNC(=O)CN1c2cccc3cccc(c23)S1(=O)=O | -6.3% |
| COC(=O)c1ccccc1NC(=O)c1noc2c1CCCC2 | -7.7% |
| COc1ccc(NC(=O)C2CCN(C(=O)c3ccc(OC)cc3)CC2)cc1 | 3.5% |
| C=CCn1c(SCC(=O)Nc2ncc(Cc3cc(Cl)ccc3Cl)s2)nnc1-c1ccncc1 | -3.4% |
| O=C1CN(C(=O)c2cnccn2)c2ccccc2N1 | 7% |
| CCOC(=O)c1ccc(NC2OC(=O)c3ccccc32)cc1 (configuration not stated) | -4.1% |
| O=C(Nc1ccc(N2CCCCC2)cc1)c1ccccc1 | -3.3% |
